Many of the other results were omitted from the sample, so hits are more common in it than they were.
N370S GC mod: N370S glucocerebrosidase modulation, Gaucher chaperone candidate; P04062; N370S GC spleen homogenate, 4MU-glucoside fluorescence; Potency, µM (top dose mostly 59.4 µM), without a hit: at the highest dose activity change, negative = inhibition, most hits filed as inhibitors; 0.092% of 330,000 active;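 note: potency is the fitted concentration of half-maximal effect; 0% = full enzyme activity and -100% = no enzyme basal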
ClpP mod: qHTS Assay for Activators of ClpP | Potency, µM (series often up to 57.5 µM), for inactives: top-dose activity change, negative = active | purified B. subtilis ClpP, FRET peptide cleavage, 20 min | 1.9% of 340,000 active | AID 651965, 2013 | ATP-dependent Clp protease proteolytic subunit (Bacillus subtilis (strain 168)), P80244; active = well fitted falling curve with a large enough effect; inconclusive = small, poorly fitted or top-dose-only effect; inactive = no such curve, though single readings can be large or run the other way; note: potency is the fitted concentration of half-maximal effect; the source files actives as falling curves though it sought activators and does not explain the sign; nearly all actives have a fitted effect of over 65% in size
Target sequence (P80244 whole entry, looked up): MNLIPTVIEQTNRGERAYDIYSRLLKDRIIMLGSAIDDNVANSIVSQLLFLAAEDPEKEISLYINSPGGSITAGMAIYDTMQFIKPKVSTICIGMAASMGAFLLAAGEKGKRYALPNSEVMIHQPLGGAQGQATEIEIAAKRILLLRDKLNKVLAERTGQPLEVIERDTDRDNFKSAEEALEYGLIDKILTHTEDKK
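FRET quenching reversal measured ClpP activation: 10 microg/mL B. subtilis ClpP at pH 8 with the FRET-FV decapeptide, read at 430 nm after 320 nm excitation. The 20-min minus 0-min signal was scaled between DMSO/no-enzyme wells and ADEP (5.8 microM final).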
CBFb-RUNX1 inh: inhibitors of human CBF-beta and RUNX1 interaction; AlphaScreen CBFb-His/RUNX1-biotin binding, biochemical; 230,000 tested, under 10 active; Q01196+Q13951; Potency, µM (titrated, usually from 59.8 µM), inactives show at the top dose activity, negative = inhibition, hits mostly inhibitors; AID 1477; note: % of control where 0% means no effect
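Inhibition was taken as any reduction in AlphaScreen signal from the CBF-beta–RUNX1 pair (His and biotin tags, 30 nM each), measured after compound (15 min) and bead (90 min) incubations at room temperature.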
Apoferritin bind: candidate novel general anesthetic via apoferritin binding. Potency, µM (doses to about 77.5 µM), for inactives: at the highest dose activity change, negative = displacement, actives largely listed as inhibitors. AID 485281. 0.074% of 350,000 active. apoferritin/1-aminoanthracene competitive binding, fluorescence. P02791; note: potency is the fitted concentration of half-maximal effect; % is set by controls: 0 for no effect and ±100 for the full control effect; nearly all actives have a fitted effect of over 20% in size
Target sequence (P02791 2-175 limits assumed): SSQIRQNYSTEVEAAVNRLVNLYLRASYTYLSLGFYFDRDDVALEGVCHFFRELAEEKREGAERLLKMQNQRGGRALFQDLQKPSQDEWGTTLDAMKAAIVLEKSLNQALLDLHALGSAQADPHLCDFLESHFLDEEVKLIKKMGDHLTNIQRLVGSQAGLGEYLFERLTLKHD
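Apoferritin-based anesthetic binding model; compound displacement of fluorescent 1-AMA measured as endpoint fluorescence after 10 minutes at room temperature, scaled to free-ligand and complex controls.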
Glioma ERSR ind: ER stress response induction in glioma | U87-MG GRP78 promoter luciferase reporter, 16 h | Potency, µM, for inactives: at the highest dose activation, most hits filed as activators | 0.02% of 420,000 active | AID 602332; note: potency is the fitted concentration of half-maximal effect; series mostly up to about 76 µM; % of control where 0% means no effect; nearly all actives have a fitted effect of over 35% in size
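Stably transfected U87-MG human glioma cells carrying a GRP78-based luminescent sensor were seeded at 1000 cells/well, pin-dosed with compounds and incubated 16 h. Luciferase reagent was then added, and end-point luminescence was read after 10 min at room temperature.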
a7 integrin act: integrin-mediated muscular dystrophy alleviation activation; alpha7betagal myoblasts, beta-gal FDG fluorescence, 48 h; Potency, µM (highest dose often 38.3 µM), without a hit: top-dose activation, actives largely listed as activators; 0.064% of 350,000 active;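 note: potency is the fitted concentration of half-maximal effect; 100% = response of the positive control SU9516; nearly all actives have a fitted effect of over 60% in size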
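alpha7betagal+/- myoblasts (passage 13, 250/well) treated 48 h at 37C with compounds at 1:260 dilution of DMSO stock. Lysed, then beta-galactosidase activity read as FDG fluorescence (ex 480/em 540) after 30 min, with pre-read for autofluorescence.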
* hit, by the source's call; u = inconclusive; x = no result given; ! = a repeat was not active. Unless noted, calls come from the whole dose curve; as a rule, active = well fitted curve in the direction sought with a large enough effect; inconclusive = small, poorly fitted or top-dose-only effect, or another doubt; inactive = no such curve, though single readings can be large; an effect the other way counts as inactive or inconclusive.

SMILES	N370S GC mod	ClpP mod	CBFb-RUNX1 inh	Apoferritin bind	Glioma ERSR ind	a7 integrin act
CCOCC(=O)OCC(=O)NC12CC3CC(CC(C3)C1)C2	-3.6%	-0.7%	2.6%	u	-1.8%	6.2%
COc1ccc(-c2cccc3c2OC(CNC(=O)c2ccccc2-n2cccn2)C3)nn1 (stereo not drawn)	x	x	x	x	-1.9%	x
CCC(CC)C(=O)Nc1c(C(=O)N2CCN(c3ccccc3)CC2)oc2ccccc12	-2.9%	-0.3%	x	7.2%	-7.6%	12.6µM*
O=C(c1cc(COc2ccc(F)cc2Cl)on1)N1C[C@H]2CC[C@H]1C2	-7.6%	28.2µM*	x	u	-0.1%	-31.2%
Cc1c(C#N)c(N)nc2c3c(sc12)NC(=O)CC3c1ccc(Cl)cc1 (stereo not drawn)	x	15.8µM*	-1.3%	53.6%	-5.0%	32.4%
COc1cccc(C(=O)N2CCc3c(C(=O)NC(C)c4ccco4)c(OC)cc(=O)n3CC2)c1OC (stereo not drawn)	x	x	x	x	-2.5%	x
COc1ccc(CNc2nc(-c3ccoc3)nc3ccccc23)c(OC)c1	14.1µM*	x	x	-14.9%	-2.3%	x
Cc1ccc2c(c1)cc(CN(C)Cc1nc(C)cs1)c(=O)n2C	x	x	x	x	-1.8%	x
CN(CC(=O)Nc1cccc(S(=O)(=O)N2CCCC2)c1)Cc1ccccc1	x	25.1µM*	x	x	-2.7%	14.8%
Cc1cc(-c2ccnc(-n3ncc(C(=O)N(C)CC(O)c4ccccc4)c3C)n2)c(C)s1 (stereo not drawn)	x	x	x	x	3.0%	x
CN(C)CCCNc1oc(-c2ccc(Cl)cc2)nc1C#N	-8.6%	6.4%	-0.2%	5.4%	1.5%	-61.7%
CCCS(=O)(=O)NCc1c(C)ncc2c1CCN(C(=O)/C=C/c1ccccc1)C2	x	x	x	x	-2.9%	x
C#CCOCCOCCOCCNc1nc(N2CCN(C(=O)CCCCCCCCCCNC(=O)[C@H](CO)n3cc(CCCSC)nn3)CC2)nc(N2CCN(C(=O)CCCCCCCCCCNC(=O)[C@H](CCCCN)n3cc(CCO)nn3)CC2)n1	x	-2.8%	x	x	-0.7%	-4.5%
CCSc1n[nH]c2nc3c(c(=O)n12)C1(CCCC1)Cc1ccccc1-3	x	14.1µM*	7.1%	0.6%	-0.4%	5.2%
O=C(c1nc2nc(-c3ccccc3)cc(C(F)(F)F)n2n1)N1CCOCC1	-9.7%	28.2µM*	13.5%	-6.6%	-3.3%	13.0%
c1ccc2c(c1)SCc1c-2[nH]c2ccccc12	-0.2%	x	-25.2%	-22.9%	-8.6%	x
Cn1c(NCc2ccco2)nc2ccccc21	3.8%	-1.1%	3.5%	-7.5%	-0.3%	7.1%
CC(=O)N(C)c1ccc(NC(=S)Nc2cccc3ccccc23)cc1	1.6%	31.6µM*	-17.4%	-8.2%	u	-7.2%
O=C1CSC(c2cn(-c3ccccc3)nc2-c2cc3ccccc3oc2=O)N1Cc1ccco1 (stereo not drawn)	8.6%	31.6µM*	-1.4%	-18.7%	-4.8%	-10.6%
O=C(Cn1nc(-c2ccc(Cl)cc2)ccc1=O)NCCc1ccccc1	x	-8.0%	x	7.94µM*	-2.1%	x
COc1ccc(C(=O)OCC(=O)Nc2ccccc2)cc1[N+](=O)[O-]	0.0%	1.3%	7.2%	-23.8%	-4.1%	-19.3%
Cc1nn(C(C)(C)C)c(OC(=O)C2CCCC2)c1S(=O)(=O)c1ccccc1	17.3%	11.2µM*	4.9%	3.2%	-9.2%	-17.5%
Cc1nc(NCc2ccco2)c2oc3ccccc3c2n1	12.5%	14.1µM*	4.7%	1.5%	-3.5%	-38.4%
CCc1cc(C(=O)NCCN2Cc3ccccc3OC(c3ccsc3)C2)n(C)n1 (stereo not drawn)	x	x	x	x	-1.8%	x
COc1ccc(C2Oc3ccccc3C3=C2C(c2cccs2)n2ncnc2N3)cc1 (stereo not drawn)	-1.9%	1.3%	-2.9%	-16.7%	-6.3%	6.2%
SMILES	N370S GC mod	ClpP mod	CBFb-RUNX1 inh	Apoferritin bind	Glioma ERSR ind	a7 integrin act
CC(=O)c1cc(C(=O)NC2CCCc3c2cnn3-c2cc(C)cc(C)c2)[nH]n1 (stereo not drawn)	-17.8%	31.6µM*	x	-8.8%	5.4%	-10.8%
Cc1cc(NCCCN2CCOCC2)n2c(nc3ccccc32)c1C#N	u	-1.9%	5.5%	747.6%	-6.4%	8.9%
CCOc1ccc(N(CC(=O)Nc2c(C)cccc2C)S(=O)(=O)c2c(C)[nH]c(=O)[nH]c2=O)cc1	4.47µM*	x	5.5%	37.8%	-1.6%	10.5%
Cc1cn2c(=O)c(S(=O)(=O)NCc3ccccc3Cl)c(C)nc2s1	x	15.8µM*	x	4.6%	-3.9%	x
NC(=O)C1=C(N=C2CCCCC2)CCCC1	x	31.6µM*	x	x	-1.5%	22.3%
COc1cc(=O)n(C)c2ccccc12	-13.4%	-12.7%	12.0%	-0.9%	-1.8%	2.24µM*
COc1ccc(OC)c(CN2CCCC(n3cc(C(=O)N4CCCCC4)nn3)C2)c1 (stereo not drawn)	x	x	x	x	-0.7%	x
CN1CCN2c3ccccc3Cc3ccccc3C2C1 (stereo not drawn)	16.0%	-0.3%	3.7%	5.5%	35.5µM*!	x
Cc1cc(C)cc(N(CC(=O)NC2CCC(C)CC2)S(=O)(=O)c2c(C)[nH]c(=O)[nH]c2=O)c1 (stereo not drawn)	0.398µM*	-0.1%	-4.5%	-12.7%	-1.0%	3.3%
O=C(NCC1CCC2(CCN(Cc3cnn(-c4ccc(F)cc4)c3)CC2)O1)c1ccccc1 (stereo not drawn)	x	x	x	x	0.8%	x
CCOC(=O)C1CCCN(C(=O)c2ccc3nc(-c4ccccc4)c(-c4ccccc4)nc3c2)C1 (stereo not drawn)	u	4.0%	x	u	-3.8%	9.4%
C#CCC(Cc1cnc2nc(N)nc(N)c2n1)c1ccc(C(=O)N[C@@H](CCC(=O)O)C(=O)O)cc1 (stereo partly drawn)	x	x	x	x	-0.5%	x
COc1ccc(N2CCN(C(=O)COC(=O)c3oc4ccc(OC)cc4c3C)CC2)cc1	-0.3%	25.1µM*	x	x	-2.8%	-9.6%
N#CC(C(=O)NCCc1ccccc1)c1nc2ccccc2nc1N1CCCCC1 (stereo not drawn)	-16.7%	-3.1%	9.1%	2.5%	2.1%	5.6%
O=C(CC1(c2cccc(F)c2)CC(=O)N(Cc2cccnc2)C1=O)N1CCCCCCC1 (stereo not drawn)	x	x	x	x	-3.1%	x
c1csc(-c2cnc3ccccc3n2)c1	6.0%	6.31µM*	12.9%	215.1%	6.3%	-13.2%
O=C(COc1ccc(F)cc1)Nc1cc(S(=O)(=O)N2CCCCC2)ccc1N1CCCCC1	u	15.8µM*	x	x	-2.1%	13.1%
CC1CCCC(C)N1C(=O)COc1cccc(Oc2ccccc2)c1 (stereo not drawn)	x	1.0%	x	x	-0.1%	-8.0%
O=C(Nc1nc2ccc(Cl)cc2s1)c1cccc(N2C(=O)CCC2=O)c1	2.0%	35.5µM*	x	x	2.8%	25.6%
COc1ccc(-c2nc(C(N)=O)c3[nH]c(=O)n(-c4cccc(C)c4)c3n2)c(OC)c1	-3.3%	-20.9%	9.0%	-13.1%	-1.2%	13.8%
O=[N+]([O-])c1ccc(Nc2nc(NCCN3CCOCC3)nc(Nc3ccc(Cl)cc3)n2)cc1	x	-1.4%	x	x	-5.1%	x

High-throughput results deposited in PubChem BioAssay by National Center for Advancing Translational Sciences (NCATS).
